Unmarked numbers belong to inactive results. Active and inactive are the calls of the source.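 Rule for the calls: active = compound that reduces growth-factor-driven endothelial tube area in a mixed cell culture, no cutoff stated; inactive = the rest.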

The nature of the test: inhibition of endothelial tube formation, primary screen, imaging, VEGF stimulated, CD31 staining, tube area, NPC library (AID 1117340). As to conditions: VEGF-stimulated ADSC/ECFC co-culture, at 10 µM, hits give high values.
Regarding `Cc1cccc(C)c1NC(=O)CN1CCCC1=O`, the tube area decrease was -2.5%.

In the case of `CC(=O)[C@H]1CC[C@H]2[C@@H]3CC[C@H]4C[C@H](O)CC[C@]4(C)[C@H]3C(=O)C[C@]12C`, the tube area decrease is -23.1%.

In the case of `CC(O)CN1CCN(CC(=O)[O-])CCN(CC(=O)[O-])CCN(CC(=O)[O-])CC1.[Gd+3]` (stereo not given), the tube area decrease was 9.4%.

Regarding `CCCN1CCC[C@@H]2Cc3nc(N)ncc3C[C@H]21`, the tube area decrease was -0.4%.

In the case of `CC(C)c1c(CN(C)C(C)Cc2ccccc2)n(C)n(-c2ccccc2)c1=O` (stereo not given), the tube area decrease was 9.4%.

For `Cn1c(CCCC(=O)O)nc2cc(N(CCCl)CCCl)ccc21`, the tube area decrease is 44.6% (active).

Turning to `CN1[C@@H]2CC[C@H]1CC(OC(=O)c1cc(Cl)cc(Cl)c1)C2` (stereo not given in full), the tube area decrease is 2.2%.

As to `O=[N+]([O-])c1ccc([As](=O)(O)O)cc1`, the tube area decrease is 3.2%.

As for `COP(=O)(OC)OC=C(Cl)Cl`, the tube area decrease was -16.8%.

`FC(F)(F)c1cccc(C2=CCN(CCc3ccc4ccccc4c3)CC2)c1`: the tube area decrease is -6.6%.

As for `COc1ccc(CN2CCNCC2)c(OC)c1OC`, the tube area decrease was 8.8%.

For `COP(=O)(OC)C(O)C(Cl)(Cl)Cl` (stereo not given), the tube area decrease is 5.8%.

On to `C#C[C@]1(O)C=C[C@H]2[C@@H]3CCC4=CC(=O)CC[C@@H]4[C@H]3CC[C@@]21CC`, for which the tube area decrease was -2.3%.

As for `Cc1ncsc1CCCl`, the tube area decrease was -22%.

As to `C=CCN1C[C@H](C)N([C@H](c2ccc(C(=O)N(CC)CC)cc2)c2cccc(OC)c2)C[C@H]1C`, the tube area decrease was 3.8%.

Take `CCCCc1ccc(C(=O)O)nc1`: the tube area decrease was -19.3%.

With `Cc1ccc(S(=O)(=O)N[C@@H](CCCCN)C(=O)CCl)cc1`, the tube area decrease was 13%.

Turning to `c1ccc(C2CC2)c(OCC2=NCCN2)c1`, the tube area decrease is -3.7%.

As for `Fc1ccc(C(OCCN2CCN(CCCc3ccccc3)CC2)c2ccc(F)cc2)cc1`, the tube area decrease is 30.2%.

For the compound `CC[N+](CC)(CC)CC`, the tube area decrease was 1.4%.

`O=c1n(Cl)c(=O)n(Cl)c(=O)n1Cl`: the tube area decrease is 16.7%.

For the compound `CCCCC/C=C\C/C=C\C/C=C\C/C=C\CCCC(=O)NCC(=O)O`, the tube area decrease was -12.4%.

Take `COC[C@@H](NC(C)=O)C(=O)NCc1ccccc1`: the tube area decrease is -1.1%.

With `CCOC(=O)CC(SP(=S)(OC)OC)C(=O)OCC` (stereo not given), the tube area decrease is 18%.

Regarding `C[C@]12CC[C@H](O)CC1=CC[C@@H]1[C@@H]2CC[C@]2(C)C(=O)CC[C@@H]12`, the tube area decrease is 8%.

`O=C(O)Cc1ccccc1`: the tube area decrease is -39.3%.

On to `CC(C)(C)OC(=O)c1ncn2c1[C@@H]1CCCN1C(=O)c1c(Br)cccc1-2`, for which the tube area decrease was 2%.

Take `NCC1(CC(=O)O)CCCCC1`: the tube area decrease was 20.1%.

In the case of `Cc1nnc2n1-c1sc(CCC(=O)N3CCOCC3)cc1C(c1ccccc1Cl)=NC2`, the tube area decrease was 1.8%.

On to `CCCC[N+]1(C)[C@@H]2CC(OC(=O)[C@H](CO)c3ccccc3)C[C@H]1[C@@H]1O[C@@H]12` (stereo not given in full), for which the tube area decrease was -20.3%.

For `CNCC(=O)c1ccc(O)c(O)c1`, the tube area decrease was -23.7%.

Take `C[N+]1(C)[C@@H]2CC[C@H]1CC(OC(=O)C(CO)c1ccccc1)C2` (stereo not given in full): the tube area decrease is -7.8%.

`Clc1cccc(SC2CCNCC2)n1`: the tube area decrease is 5.5%.

In the case of `O=C(NC(=O)c1c(F)cccc1F)Nc1cc(Cl)c(OC(F)(F)C(F)C(F)(F)F)cc1Cl` (stereo not given), the tube area decrease is 19.4%.

Turning to `CC(C)NCC(O)c1ccc(N)c(C#N)c1` (stereo not given), the tube area decrease was -6.6%.

Take `CN1C[C@@H](NS(=O)(=O)N(C)C)C[C@@H]2c3cccc4c3c(cn4C)C[C@H]21`: the tube area decrease is -8.8%.

Regarding `O=C1NCN(c2ccccc2)C12CCN(CC1COc3ccccc3O1)CC2` (stereo not given), the tube area decrease was 5.4%.

`COc1ccc(C(=O)c2c(C)n(CCN3CCOCC3)c3ccccc23)cc1`: the tube area decrease was 8.1%.

With `N#CC(C#N)=Cc1ccc(O)c(O)c1`, the tube area decrease was 17.4%.

As to `O=C(O)c1ccc2[nH]cc(CCCCN3CC=C(c4ccccc4)CC3)c2c1`, the tube area decrease was -17.1% (active).
